High-throughput results from PubChem BioAssay.
An excerpt weighted towards active compounds, which were near 2.2% of everything screened.
Nrf2 ARE act = qHTS of Nrf2 Activators. AREc32 ARE-luciferase reporter (MCF7-derived line), luminescence, 24 h. Potency, µM (highest dose often 46.1 µM), most hits filed as activators. 0.31% of 410,000 active; note: nearly all actives have a fitted effect of over 65% in size
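Luminescent ARE reporter assay in AREc32_Fluc cells: overnight plating at 37 deg C, 24 hr compound incubation, Steady-Glo added, 30 min RT before reading.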
Nrf2 block = Nrf2 qHTS screen for inhibitors; A549 ARE-Fluc reporter, luciferase luminescence, 18-24 h; Potency, µM (highest dose often 46 µM), hits mostly inhibitors; AID 504444, 2011; 2.1% of 360,000 active; note: nearly all actives have a fitted effect of over 60% in size
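A549 ARE_Fluc cells (5000/well, 5% FBS OPTI-MEM) pre-incubated 2 h, then treated with compounds 18-24 h at 37C/5% CO2 in concentration-response. CellTiter-Fluor viability read first; BugLite luciferase luminescence after 15 min at room temperature gives Nrf2 activity.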
miR-21 reporter = qHTS Assay for Modulators of miRNAs and/orActivators of miR-21 | HeLa miR-21 FLuc reporter, luciferase, 48 h | 340,000 tested, under 10 active | Potency, µM (series often up to 38.3 µM), hits mostly activators;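 note: miR-21 action dims this reporter so a rising signal means less miR-21 action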
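Compounds were titrated across several concentrations (up to approximately 40 uM) and incubated 48 hours with HeLa miR-21-FLuc reporter cells (miR-21 target sequence downstream of FLuc, endogenous miR-21). Readout was firefly luciferase luminescence after lytic detection reagent.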
B2AR arrestin = qHTS assay of beta-arrestin-biased ligands of beta2-adrenergic receptor. AID 492947, 2010. Potency, µM (series often up to 46.1 µM), most hits filed as activators. 0.02% of 330,000 active. beta-arrestin recruitment to beta2AR, cell-based reporter. Beta-2 adrenergic receptor (Homo sapiens), P07550; note: nearly all actives have a fitted effect of over 65% in size
Target sequence (P07550 whole entry, looked up): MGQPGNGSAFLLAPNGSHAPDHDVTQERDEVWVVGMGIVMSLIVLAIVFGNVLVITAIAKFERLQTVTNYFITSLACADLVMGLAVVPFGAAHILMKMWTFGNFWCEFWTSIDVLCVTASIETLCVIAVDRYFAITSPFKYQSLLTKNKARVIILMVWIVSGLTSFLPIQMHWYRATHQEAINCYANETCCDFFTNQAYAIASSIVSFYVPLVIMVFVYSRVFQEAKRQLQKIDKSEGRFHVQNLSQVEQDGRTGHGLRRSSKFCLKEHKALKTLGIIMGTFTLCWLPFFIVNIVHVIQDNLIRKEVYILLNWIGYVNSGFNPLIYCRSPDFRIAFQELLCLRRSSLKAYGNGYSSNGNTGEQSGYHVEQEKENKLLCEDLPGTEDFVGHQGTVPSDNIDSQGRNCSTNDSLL
A549 viability = Nrf2 qHTS screen for inhibitors: counterscreen for cytotoxicity. A549 ARE-Fluc cells, CellTiter-Fluor viability, 18-24 h. Potency, µM (titrated, usually from 46 µM), hits mostly inhibitors. 0.16% of 390,000 active
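A549 ARE-Fluc cells in 5% FBS OPTI-MEM, 5000 cells/well, rested 2 h then exposed to compounds in concentration-response for 18-24 h at 37 °C. Viability by CellTiter-Fluor fluorescence (Ex 405/Em 525) after 30 min; luciferase luminescence (BugLite, 15 min, RT) read afterwards.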
Each line names hits and unclear results; the compound was inactive in the other large screens; ! = not confirmed by another sample. Calls come from the whole dose curve; as a rule, active = well fitted curve in the direction sought with a large enough effect; inconclusive = small, poorly fitted or top-dose-only effect, or another doubt; inactive = no such curve, though single readings can be large; an effect the other way counts as inactive or inconclusive.

CCc1ccc(-c2cc(C(=O)N3N=C(C(F)F)CC3(O)C(F)F)c3ccccc3n2)cc1 (stereo unspecified)	Nrf2 block 20.6µM, A549 viability 23.1µM
CC(CNC(=O)Cn1ccc2cc(S(=O)(=O)N3CCCCCC3)ccc21)c1ccccc1 (stereo unspecified)	Nrf2 block 20.6µM (no result: B2AR arrestin)
O=P(c1ccccc1)(c1ccccc1)c1cnc2ccccn12	none (no result: Nrf2 ARE act, miR-21 reporter, B2AR arrestin)
COc1cc(F)c(S(=O)(=O)N2CCCN(S(=O)(=O)c3cccc(NC(C)=O)c3)CC2)c(F)c1	Nrf2 block 16.4µM (no result: Nrf2 ARE act, miR-21 reporter, B2AR arrestin)
Cc1ccc(NS(=O)(=O)c2ccc3c(c2)N(C)CCO3)cc1C	Nrf2 block inconclusive (no result: Nrf2 ARE act, miR-21 reporter, B2AR arrestin)
O=C(NNC1=Nc2ccccc2SC1)c1ccc(Cl)cc1	Nrf2 block 10.3µM, A549 viability inconclusive
COc1ccc(C2C(=O)N(C3CCC(C)CC3)CC(=O)N2CCC2=CCCCC2)cc1OC (stereo unspecified)	none (no result: Nrf2 block, B2AR arrestin)
CC(=O)c1ccccc1OCC(=O)Nc1cccc(S(=O)(=O)N2CCCC2)c1	Nrf2 block 13µM (no result: miR-21 reporter)
COc1ccc(OC2CCN(S(=O)(=O)c3ccc(OC)c(OC)c3)CC2)cc1	Nrf2 block 16µM
CCOC(=O)c1cnc2c(C)c(Cl)ccc2c1Nc1ccc(N2CCOCC2)cc1	none (no result: B2AR arrestin)
COc1cc(C(=O)NCC(c2ccc(N(C)C)cc2)N2CCc3ccccc32)cc(OC)c1OC (stereo unspecified)	Nrf2 ARE act inconclusive (no result: Nrf2 block, B2AR arrestin)
CC(=O)c1ccccc1OCc1ccc(S(=O)(=O)Cc2ccccc2)cc1	Nrf2 block 21µM
Cc1ccc(O)c(NC(=O)c2noc3c2CCCC3)c1	Nrf2 ARE act 7.9µM (no result: B2AR arrestin)
COc1ccc(OC)c(C2=Nn3c(nnc3-c3cc(OC)ccc3OC)SC2)c1	Nrf2 block inconclusive (no result: Nrf2 ARE act, miR-21 reporter, B2AR arrestin)
O=C(CSc1ccccc1)Nc1cccc(S(=O)(=O)N2CCCC2)c1	none
O=C1CCCc2cc(S(=O)(=O)NCC3CCC(C(=O)Nc4ccccc4F)CC3)ccc2N1 (stereo unspecified)	none (no result: B2AR arrestin)
CCOc1ccc(NC(=S)NC(=O)/C=C/c2ccc(OC)c(OC)c2)c([N+](=O)[O-])c1	Nrf2 block 20.6µM, A549 viability inconclusive
O=[N+]([O-])c1cc(S(=O)(=O)Nc2ccccc2)ccc1N1CCN(c2ccccc2)CC1	Nrf2 block 18µM, A549 viability inconclusive
CCOc1ccc(C(=O)Nc2ccc3nc(Nc4cccc(C(F)(F)F)c4)cc(C)c3c2)cc1OCC	none (no result: B2AR arrestin)
Cc1c(-c2ccc(Br)cc2)nc2ccccn12	Nrf2 ARE act 4µM, Nrf2 block inconclusive
COc1ccccc1N1CCN(C(=O)c2ccc(Nc3nc4ccccc4n4nnnc34)cc2)CC1	none (no result: B2AR arrestin)
CC(C)Oc1ccc(CNC(=O)CCn2c(=O)c3cccn3c3ccc(F)cc32)cc1	none (no result: B2AR arrestin)
O=C(Nc1nc(-c2cccs2)c(C(=O)C(F)(F)F)s1)c1ccccc1	Nrf2 block 20.6µM
Cc1ccc(Cl)c2sc(NC(=O)C3CC3)nc12	Nrf2 ARE act inconclusive
CCOC(=O)c1ccc2c(c1)N(Cc1ccc(F)cc1Cl)C(=O)c1ccccc1S2	none (no result: Nrf2 block, B2AR arrestin)
O=C(Nc1ccc(S(=O)(=O)N2CCCCC2)cc1)c1ccc(F)cc1	Nrf2 block 29.1µM
COc1ccccc1/C=C/C(=O)c1cc(Br)ccc1OC(=O)c1ccco1	Nrf2 block 26µM, A549 viability inconclusive (no result: miR-21 reporter, B2AR arrestin)
O=C(NNC1=Nc2ccccc2SC1)c1ccc(F)cc1	Nrf2 block 23.1µM
CC1CCc2onc(C(=O)N3CCN(c4cccc(C(F)(F)F)c4)CC3)c2C1 (stereo unspecified)	Nrf2 block 21µM (no result: B2AR arrestin)
Cc1nc2ccc([N+](=O)[O-])cc2s1	none
COc1ccc(C2c3c(nc(Cc4ccccc4)[nH]c3=O)Oc3ccc4ccccc4c32)cc1OC (stereo unspecified)	Nrf2 block inconclusive (no result: Nrf2 ARE act, miR-21 reporter, B2AR arrestin)
Cc1ccc(CCNC(=O)c2ccc3c(=O)n(-c4ccccc4)c(=O)[nH]c3c2)cc1	none (no result: B2AR arrestin)
FC(F)(F)c1cccc(N2CCN(C(=S)NCC3CCCO3)CC2)c1 (stereo unspecified)	Nrf2 block 13µM, A549 viability inconclusive
Nc1c(-c2ccccc2)cc[nH]c1=O	none (no result: Nrf2 ARE act, miR-21 reporter, B2AR arrestin)
COc1ccc(CN2CCc3c(c(=O)n4ncc(C(=O)N5CCN(c6ccccc6F)CC5)c4n3C)C2)cc1	none (no result: Nrf2 block, B2AR arrestin)
O=C(CN1C(=O)COc2ccc(S(=O)(=O)N3CCCCCC3)cc21)Nc1cccc(Cl)c1	Nrf2 block inconclusive, A549 viability 18µM (no result: B2AR arrestin)
CS(=O)(=O)n1nc(OC(=O)c2cc(Br)ccc2Cl)cc1N	none
COc1ccc(CNc2nc(S(=O)(=O)c3ccccc3)c(Cl)s2)cc1OC	Nrf2 block 15µM
CCC1CC=CC2C1C(=O)N(Cc1ccccc1)C2c1cccc([N+](=O)[O-])c1 (stereo unspecified)	A549 viability inconclusive (no result: Nrf2 ARE act, miR-21 reporter, B2AR arrestin)
CCN(CC)CCOc1ccc2c(c1)C(=NO)c1cc(OCCN(CC)CC)ccc1-2	Nrf2 block inconclusive, A549 viability 8.2µM
Clc1c(-c2ccccc2)nc2ccccn12	Nrf2 ARE act 11µM, Nrf2 block inconclusive
COc1ccc(C(CC(=O)c2ccc(O)cc2)S(=O)(=O)c2ccc(C)cc2)cc1 (stereo unspecified)	Nrf2 ARE act 13µM
Cc1cc(C)cc(Nc2cc(C)nc3nc(-c4ccco4)nn23)c1	none (no result: Nrf2 block, B2AR arrestin)
N#Cc1c(N)nc(SCc2ccncc2)c(C#N)c1-c1cccs1	Nrf2 block 23.1µM
Fc1ccc(NC(=S)NNc2ncc(C(F)(F)F)cc2Cl)c(F)c1	Nrf2 block inconclusive, miR-21 reporter inconclusive, A549 viability inconclusive
COc1ccc2c(Sc3ccc(C)cc3)c(C(=O)NC(C)C)[nH]c2c1	Nrf2 block 23.1µM (no result: B2AR arrestin)
Cc1ccc(C)c2sc(NC(=O)C3CC3)nc12	Nrf2 ARE act 11µM
O=C(NC1CCCCC1)C(c1cccnc1)N(C(=O)CCl)c1ccc(F)cc1 (stereo unspecified)	Nrf2 ARE act inconclusive, Nrf2 block 18.4µM, miR-21 reporter inconclusive
CCN(Cc1ccccc1)C(=O)c1cccc(OC2CCN(C(=O)C3CC3)CC2)c1	Nrf2 block inconclusive
CCOc1cc(C2c3c(oc4ccccc4c3=O)C(=O)N2Cc2ccc3c(c2)OCO3)ccc1O (stereo unspecified)	none (no result: B2AR arrestin)
N#CN=c1snc(-c2ccccc2Cl)n1-c1ccccc1Cl	none (no result: Nrf2 ARE act, miR-21 reporter, B2AR arrestin)
O=C(/C=C/c1cccs1)c1cc(Cl)ccc1O	Nrf2 ARE act 14µM
CCCOc1ccc(/C=C/C(=O)Nc2sc(C)c(C)c2C(=O)OCC)cc1OC	none (no result: B2AR arrestin)
Cc1cc(-c2ccc(C(C)C)c(S(=O)(=O)N3CCOc4ccccc43)c2)on1	Nrf2 block 21µM
Cc1ccc(S(=O)(=O)Nc2ccc3nc(N)sc3c2)cc1	Nrf2 block 7.31µM
COc1ccc(Cc2nc3ccccc3n2Cc2ccccc2F)cc1	Nrf2 block 18µM (no result: B2AR arrestin)
COc1cccc(/C=C2/SC(=S)N(CC(=O)Nc3nccs3)C2=O)c1	Nrf2 block inconclusive (no result: Nrf2 ARE act, miR-21 reporter, B2AR arrestin)
Cc1ccc(S(=O)(=O)N2CCN(S(=O)(=O)c3ccc4c(c3)OCCCO4)CC2)cc1	none (no result: Nrf2 ARE act, miR-21 reporter, B2AR arrestin)
O=C(O)C(CO)N=Cc1c(O)c2ccccc2oc1=O (stereo unspecified)	Nrf2 block 6.5µM, A549 viability inconclusive
